Pf apPOL inh – Pf-apPOL DNA polymerase inhibition; 210,000 tested, 0.25% active; Recombinant Pf-apPOL, molecular beacon fluorescence, 1.5 h; inhibition, % at 10 µM
mHTT CaM bind – inhibitors of human mutant huntingtin-calmodulin interaction; P42858; AlphaScreen His-mHTT/GST-CaM binding, luminescence; inhibition, % at 15 µM; 190,000 tested, 3.6% active;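 also: 0% = both proteins with DMSO and 100% = one protein alone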
Active calls of the source: *; i = inactive; . = no result shown. This is one part of a sample in which hits are shown more often than they occur. Rule as the data show it: active = inhibition above about 50%; inactive = the rest.

SMILES	Pf apPOL inh	mHTT CaM bind
CC(=O)C1=C(C)NC(SCC(=O)c2ccc(F)cc2)=C(C#N)C1c1cccc([N+](=O)[O-])c1 (stereo not drawn)	0	38
CCCCCCN1C[C@H](n2cc(-c3ccc(F)cc3)nn2)[C@@H](O)C[C@@H]1c1ccc(OC)cc1	1	67*
O=C(NCC1CN(c2ccc3c(c2)OCO3)C(=O)O1)c1ccccc1C(F)(F)F (stereo not drawn)	-5	-19
O=C(Nc1c2c(nn1-c1ccc(F)cc1)CS(=O)C2)c1ccco1 (stereo not drawn)	-4	3
O=C1/C(=C/c2ccc([N+](=O)[O-])cc2)Sc2ccccc21	89*	11
CCOC(=O)c1sc(Nc2ccccc2)c(-c2nc3ccccc3[nH]2)c1N	-8	.
CCN1CCN(CCC(=O)Nc2cc(OC)cc(OC)c2)CC1	-12	6
CCOC(=O)N1CCC2(CC1)N=C(c1cc(Cl)ccc1O)CC(c1ccc(F)cc1)N2 (stereo not drawn)	-3	21
Fc1ccc(C2CC(c3ccc(Cl)cc3)Nc3ncnn32)cc1 (stereo not drawn)	3	58*
Cc1cccc2c(=O)n(C3CCN(S(=O)(=O)c4ccc(F)cc4F)CC3)cnc12	-1	-4
O=C(Cn1ccc2sccc2c1=O)NCc1ccccc1F	2	-6
C=CCn1c(NC(=O)c2ccccc2)nc2ccccc21	1	54*
Cc1ccc(N2CCN(C(=O)Cc3ccccc3)C(C)C2=O)cc1Cl (stereo not drawn)	-3	5
O=C(Nc1c2c(nn1-c1ccccc1)CSC2)c1ccc(S(=O)(=O)N2CCOCC2)cc1	23	19
COc1ccccc1CC(=O)N1CCCC2(C1)Nc1ccccc1NC2=NC(C)(C)C (stereo not drawn)	6	59*
COc1cc(CN2CCN(C/C=C/c3ccccc3)CC2)c([N+](=O)[O-])cc1OC	-9	82*
COc1ccc(C(=O)N2CCC(COc3ccc(C(=O)NC4CC4)cc3)CC2)cc1F	-5	7
CCCn1ncc(N2CCC(C(=O)Nc3ccc(OC)cc3OC)CC2)cc1=O	-2	20
O=C(Nc1nccs1)C1CC(=O)N(CCc2c[nH]c3ccc(Cl)cc23)C1 (stereo not drawn)	0	63*
CC1=NN(c2ccc(C)c(Cl)c2)C(=O)C1	-2	91*
CCCCOc1cccc(NC(=O)CSc2cccc3cccnc23)c1	0	0
COc1ccc(C2C3=C(CCCC3=O)N=C3c4ccccc4C(=O)C32)cc1OC (stereo not drawn)	-3	36
Cn1ncc(N2CCC(C(=O)NCCCc3ccccc3)CC2)cc1=O	-6	34
O=C(Nc1ccc(S(=O)(=O)Nc2nccs2)cc1)Nc1ccc(Cl)c(Cl)c1	-3	78*
O=c1/c(=C/c2ccccc2)sc2n1CN(c1cccc(Br)c1)CN=2	-4	-13
SMILES	Pf apPOL inh	mHTT CaM bind
Cc1cc(NC(=O)CSc2cc(N3CCN(c4ccccc4F)CC3)ncn2)no1	-1	-9
Cn1nc(C(=O)NCc2ccc(F)cc2)c2c1CCN(C(=O)CC1CCCC1)C2	-12	76*
Cc1ccc(N2C(=O)CCS2(=O)=O)cc1S(=O)(=O)Nc1cccc2cccnc12	-120	75*
NC(=O)CSc1cccc2cccnc12	-3	83*
COc1ccccc1NC(=O)N1CCN(c2ccccc2OC)CC1	-30	-1
CC1=CC(=O)C=CC1=NC(=NS(=O)(=O)c1ccc(C)cc1)c1ccccc1	-9	58*
COc1cccc(NC(=O)CSc2nnc3ccccn23)c1	4	-8
COc1ccc(N2CCN(CC(O)COc3c(OC)cccc3OC)CC2)cc1 (stereo not drawn)	-6	7
COCCn1cc2c3c(cccc31)CN(C(=O)Nc1cc(Cl)ccc1C)CC2	0	11
COc1cc(C(=O)O/N=C2\C=CC(=O)C=C2C)cc(OC)c1OC	0	i
Oc1ccc(-c2nc(-c3ccc(F)cc3)c(-c3ccncc3)[nH]2)cc1	17	.
COCCN=C1Nc2ccccc2NC12CCCN(C(=O)Cc1ccsc1)C2 (stereo not drawn)	-3	98*
COc1ccc(C)cc1NC(=O)COc1ccc(Br)cc1Cl	1	-1
CC(C)C(=O)Nc1ccc(C2(C(=O)N3CCN(c4ccccn4)CC3)CCCCC2)cc1	4	28
Cc1cc(C)cc(NC(=O)C2CCCN(C(=O)c3ccccc3F)C2)c1 (stereo not drawn)	-23	97*
COc1ccc2c(c1)CC/C(=C\c1cccn1C)C2=O	-7	39
COc1ccc(CC(=O)N2CCc3c(c(C(=O)NCc4ccccc4)nn3C)C2)cc1	-7	61*
CC(C)C1(C)N=C(c2ccc3c(c2)OCO3)CC(c2ccccc2O)N1 (stereo not drawn)	-4	64*
COc1ccc(C2=C/C(=C\c3cccc(Br)c3)C(=O)O2)c(OC)c1	5	-7
Cc1ccc(NC(=O)CN2CCN(C3c4ccccc4-c4ccccc43)CC2)cc1F	0	22
CC(=O)N(C(C)=O)c1c(N2CCCCC2)c2ccccc2oc1=O	4	25
COc1ccc(C2C(C(=O)Nc3ccc4c(c3)OCO4)CC(=O)N2c2ccc(OC)cc2)cc1 (stereo not drawn)	-8	12

Screens (PubChem)
